# Assay results reported in PubChem BioAssay.
# Values joined by “and” are separate entries in the source; they are usually repeats but may differ in a detail not shown here. Equal entries are not always repeated. Active and inactive are the calls of the source. Unless noted, the rule behind the calls is not given here.
# Assays:
# [1] = polyglutamine-triggered caspase-3 activation inhibitors, cell-based (AID 1583); details: polyglutamine-induced caspase-3 activation, cell assay; stronger effect = higher value;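 tested at 10 µM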
# [2] = suppressors of polyQ aggregation in yeast, 75Q-TubU reporter (AID 1593); details: Yeast 75Q polyglutamine aggregation reporter
# [3] = circadian clock period modulators, cell-based, LOPAC library, luminescence reporter (AID 2774); details: circadian reporter cells, at 7 µM, actives lie on both sides;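 note: values are relative to mean of DMSO wells on each plate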
# [4] = Cy5 fluorescence quenching or enhancement artefacts, artefact control for HCV NS3 helicase inhibitor project, biochemical, LOPAC1280 (AID 687037); details: Cy5-DNA-NS3h complex fluorescence interference counterscreen
# [5] = stimulators of nuclear beta-catenin in C2C12, primary screen, imaging, WNT3A-conditioned medium, mouse C2C12, NPC library (AID 1117326; in the data active = nuclear beta-catenin stimulation mostly above about 4.2%, no sharp cut-off; inactive = mostly below about 10%); details: stronger effect = higher value
# [6] = stimulators of insulin release from INS-1E, primary screen, cell-based, 5 mM glucose, NPC library (AID 1117329;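 active = compound raises insulin release from rat beta cells at 5 mM glucose, no numeric limit stated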); details: rat INS-1E insulin secretion, at 10 µM, stronger effect = higher value
# [7] = growth inhibition of GSK3B-pretreated HCT116 cells – cell-based, CellTiter-Glo, 0.2 to 20 µM (AID 1117336;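 active = compounds lowering colon cancer cell viability after pretreatment blocking the GSK3B kinase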); details: HCT116 viability after GSK3B inhibitor, at 20 µM, stronger effect = higher value
# [8] = inhibition of endothelial tube formation, primary screen, imaging, VEGF stimulated, CD31 staining, tube area, NPC library (AID 1117340;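 active = compound that reduces growth-factor-driven endothelial tube area in a mixed cell culture, no cutoff stated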); details: VEGF-stimulated ADSC/ECFC co-culture, at 10 µM, stronger effect = higher value
# [9] = glucagon-like peptide 1 release enhancers, primary assay, NCI-H716 cell line, NPC library (AID 1117341;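 active = compound raises GLP1 secretion from the human gut endocrine cells, with no numeric limit stated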); details: NCI-H716 cells, at 10 µM, stronger effect = higher value
# [10] = HCT116 colon cancer cell growth inhibition, primary screen, CellTiter-Glo luminescence, NPC library (AID 1117342;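 active = compounds that lower survival of HCT116 colon cancer cells in the luminescence readout, no numeric limit stated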); details: at 20 µM (top of the series)
# [11] = CellTiter-Glo luminescent readout of SW480 viability loss, NPC library primary (AID 1117343;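 active = compounds that lower viability of the colon cancer cells in the luminescence readout, with no numeric limit stated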); details: CellTiter-Glo luminescence; at 20 µM (top of the series)
# [12] = decreased DLD-1 cellular survival, CellTiter-Glo luminescent readout, NPC compound collection, primary HTS (AID 1117346;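 active = compounds that lower survival of DLD-1 colon cancer cells in the luminescence readout, no cutoff given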); details: DLD-1 viability, CellTiter-Glo luminescence; at 20 µM (top of the series)
# [13] = molecular target: 6-phosphogluconate dehydrogenase, decarboxylating (Homo sapiens) (UniProt P52209); test: 6PGD enzyme inhibitors, primary screen, biochemical, human, recombinant enzyme, NADPH absorbance (AID 1159550;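 active = at least 20% inhibition of 6-phosphogluconate dehydrogenase activity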); details: recombinant 6PGD, NADPH absorbance 341 nm; at 10 µM; stronger effect = higher value
# Sequence of 6-phosphogluconate dehydrogenase, decarboxylating (Homo sapiens) (P52209 whole entry, looked up): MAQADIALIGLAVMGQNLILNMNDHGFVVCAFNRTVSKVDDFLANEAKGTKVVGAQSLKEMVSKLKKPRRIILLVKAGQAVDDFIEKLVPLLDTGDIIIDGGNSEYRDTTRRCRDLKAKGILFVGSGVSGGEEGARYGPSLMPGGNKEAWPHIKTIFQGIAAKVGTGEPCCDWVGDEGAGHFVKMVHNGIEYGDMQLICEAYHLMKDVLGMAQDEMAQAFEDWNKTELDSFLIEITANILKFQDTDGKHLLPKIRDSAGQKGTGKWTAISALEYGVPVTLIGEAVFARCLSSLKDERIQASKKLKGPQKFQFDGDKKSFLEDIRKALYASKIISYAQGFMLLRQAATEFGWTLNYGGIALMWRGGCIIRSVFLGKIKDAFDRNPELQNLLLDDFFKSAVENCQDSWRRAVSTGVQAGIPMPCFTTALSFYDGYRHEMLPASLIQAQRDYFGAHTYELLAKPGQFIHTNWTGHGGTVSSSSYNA
# [14] = differential killing of epithelial or mesenchymal cells, primary screen, imaging, PC-3E GFP, TEM4-18 mCherry, co-culture (AID 1345086;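 active = compounds killing one labelled cell type while sparing the other, by normalised counts and ratio limits, not self-fluorescent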;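 for all read-outs here: cells exposed to compound for 72 h before imaging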;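 for red/green cell ratio (normalised): normalised mesenchymal count divided by normalised epithelial count so high means epithelial killing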); details: imaging cell counts, at 1 µM; for red/green cell ratio (normalised): actives lie on both sides
# [15] = tested on: Aerobactin synthetase IucA (Klebsiella pneumoniae hvKP1); test: Biochemical IucA enzyme inhibition primary screen of the Spectrum library (AID 1346200); details: malachite green pyrophosphate, A620, at 8 µM, stronger effect = lower value;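 note: 100% = wells without compound and 0% = wells lacking enzyme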
# [16] = survival rescue of mitochondrial mutant cells in low glucose, primary screen, MELAS cybrids, Rieske KO mouse fibroblasts, CellTiter-Glo (AID 1508586;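 active = mean z-score across replicates of 1.96 or higher in either the MELAS or the Rieske mutant cell line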;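 note: z relative to plate mean and SD of compound and empty wells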)
# [17] = molecular target: NAD(+) hydrolase SARM1 (Homo sapiens) (UniProt Q6SZW1); test: SARM1 TIR NADase inhibitors, cell lysate, NAD-Glo luminescence (AID 1508614;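 active = compound whose remaining NAD level is above about 45 nM, limit read from the data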;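 note: higher remaining NAD means stronger inhibition of SARM1 NADase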); details: SAM-TIR HEK293T lysate NADase, at 1 µM, stronger effect = higher value
# Sequence of NAD(+) hydrolase SARM1 (Homo sapiens) (Q6SZW1 whole entry, looked up, the tested form may be a part): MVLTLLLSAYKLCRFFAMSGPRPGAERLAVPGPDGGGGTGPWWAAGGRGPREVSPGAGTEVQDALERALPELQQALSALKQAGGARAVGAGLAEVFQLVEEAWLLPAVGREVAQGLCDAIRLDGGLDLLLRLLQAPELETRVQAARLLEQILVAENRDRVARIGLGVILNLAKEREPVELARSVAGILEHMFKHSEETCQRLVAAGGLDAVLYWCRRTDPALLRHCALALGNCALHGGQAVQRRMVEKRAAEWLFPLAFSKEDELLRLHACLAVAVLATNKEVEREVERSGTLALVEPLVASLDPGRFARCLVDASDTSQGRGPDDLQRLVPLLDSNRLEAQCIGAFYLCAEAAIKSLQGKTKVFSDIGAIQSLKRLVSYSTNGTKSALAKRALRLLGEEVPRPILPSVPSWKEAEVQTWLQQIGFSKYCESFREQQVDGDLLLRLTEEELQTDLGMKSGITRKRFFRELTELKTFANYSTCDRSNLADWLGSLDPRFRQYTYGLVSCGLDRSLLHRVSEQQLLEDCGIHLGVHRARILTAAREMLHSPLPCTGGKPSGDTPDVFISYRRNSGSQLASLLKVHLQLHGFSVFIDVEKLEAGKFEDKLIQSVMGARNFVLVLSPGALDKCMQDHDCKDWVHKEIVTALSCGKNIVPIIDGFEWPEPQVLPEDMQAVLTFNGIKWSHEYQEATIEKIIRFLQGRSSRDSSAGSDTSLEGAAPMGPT
# [18] = molecular target: Mitogen-activated protein kinase 7 (Homo sapiens) (UniProt Q13164); test: ERK5 transactivation activators in reporter cells, primary screen, cell-based, HTS (AID 1508626;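 active = luciferase signal above three times the same-plate solvent-only control wells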;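 note: luciferase driven by Gal4-ERK5 fusion binding five Gal4 sites before minimal TATA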); details: HeLa Gal4-ERK5 transactivation, 18 h, at 5 µM, stronger effect = higher value
# Sequence of Mitogen-activated protein kinase 7 (Homo sapiens) (Q13164 whole entry, looked up, the tested form may be a part): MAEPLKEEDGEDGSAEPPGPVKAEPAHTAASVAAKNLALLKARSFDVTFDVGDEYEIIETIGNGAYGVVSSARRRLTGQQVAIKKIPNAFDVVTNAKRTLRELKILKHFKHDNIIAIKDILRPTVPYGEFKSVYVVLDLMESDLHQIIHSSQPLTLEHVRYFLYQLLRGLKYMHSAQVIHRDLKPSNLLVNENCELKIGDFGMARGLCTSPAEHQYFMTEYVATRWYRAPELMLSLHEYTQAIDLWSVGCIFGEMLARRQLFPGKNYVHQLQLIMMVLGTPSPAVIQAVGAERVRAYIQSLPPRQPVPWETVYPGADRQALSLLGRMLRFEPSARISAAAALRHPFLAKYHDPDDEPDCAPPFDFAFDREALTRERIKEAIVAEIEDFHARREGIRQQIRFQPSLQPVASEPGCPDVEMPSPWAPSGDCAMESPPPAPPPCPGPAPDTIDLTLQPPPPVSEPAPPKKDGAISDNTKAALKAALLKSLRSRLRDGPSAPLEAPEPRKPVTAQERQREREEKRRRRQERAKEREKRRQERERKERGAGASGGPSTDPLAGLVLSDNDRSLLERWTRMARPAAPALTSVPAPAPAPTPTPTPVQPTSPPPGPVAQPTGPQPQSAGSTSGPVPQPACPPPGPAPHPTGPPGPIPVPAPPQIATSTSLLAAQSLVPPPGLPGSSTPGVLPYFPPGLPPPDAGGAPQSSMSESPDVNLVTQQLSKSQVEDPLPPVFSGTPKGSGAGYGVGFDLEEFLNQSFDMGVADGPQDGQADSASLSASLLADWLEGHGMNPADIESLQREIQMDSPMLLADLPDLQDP
# [19] = viability rescue of complex I mutant cybrids, primary screen, cell-based, galactose medium, ATP luminescence (AID 1645843;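 active = z-score of at least 1.8 in each of two replicates, scored against plate mean and spread of sample wells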;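 note: positive z means more ATP and so rescue of galactose-driven cybrid death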); details: complex I mutant cybrid cells, 72 h, stronger effect = higher value
# [20] = sensitizers of A549 cells to miR-34 induction, primary screen, imaging, A549 dox-inducible miR-34, nuclei and caspase counts (AID 1347080;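 active = compounds whose cell count with miR-34 switched on is under 0.7 times the count with it off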); details: A549 miR-34 inducible, Hoechst nuclei count, 48 h
# [21] = measured here: epithelial PC-3E GFP cell survival
# [22] = measured here: mesenchymal TEM4-18 mCherry cell survival
# [23] = MELAS cybrid survival, CellTiter-Glo 48 h, stronger effect = higher value
# [24] = Rieske KO mouse fibroblast survival, CellTiter-Glo 72 h
smiles,measurement,setting,value
O=C(CCCN1CCC2(CC1)C(=O)NCN2c1ccccc1)c1ccc(F)cc1,inhibition,[1],-14.9%
same,score,[2],1.06
same,period change,[3],0.035 h (inactive)
same,fluorescence ratio (interference),[4],1 (inactive)
same,nuclear beta-catenin stimulation,[5]; at 10 µM,0.4% (inactive)
same,nuclear beta-catenin stimulation,"[5]; stimulation, at 2 µM",5.7%
same,insulin secretion stimulation,[6],1.8% (inactive)
same,viability decrease,[7],51.6% (active)
same,tube area decrease,[8],-3.9% (inactive)
same,GLP1 secretion stimulation,[9],8% (inactive)
same,inhibition of viability,[10],60.5% (active)
same,viability decrease (inhibition),[11],95.2% (active)
same,viability decrease (inhibition),[12],83.7% (active)
same,inhibition,[13],-2.11% (inactive)
same,red/green cell ratio (normalised),[14],1.18 (inactive)
same,normalised cell number,[14]; [21],0.93
same,normalised cell number,[14]; [22],1.1
same,activity remaining,[15],110% (inactive)
same,z-score,[16]; [23],0.0809 (inactive) and 0.865 (inactive)
same,z-score,[16]; [24],-0.502 and 0.666
same,remaining NAD,[17],10 nM (inactive)
same,luciferase signal,[18],60 AU (inactive)
same,z-score,[19],-1.13 (inactive) and 1.23 (inactive) and -1.53 (inactive)
O=C(O)CCCc1ccc(N(CCCl)CCCl)cc1,inhibition,[1],25.6%
same,score,[2],-0.24
same,period change,[3],-0.09 h (inactive)
same,fluorescence ratio (interference),[4],1 (inactive)
same,nuclear beta-catenin stimulation,[5]; at 10 µM,3.6% (inactive)
same,nuclear beta-catenin stimulation,"[5]; stimulation, at 2 µM",-1.1%
same,insulin secretion stimulation,[6],-0.1% (inactive)
same,viability decrease,[7],49.8% (inactive)
same,tube area decrease,[8],87% (active)
same,GLP1 secretion stimulation,[9],-0.8% (inactive)
same,inhibition of viability,[10],8.83% (inactive)
same,viability decrease (inhibition),[11],3.9% (inactive)
same,viability decrease (inhibition),[12],2.6% (inactive)
same,inhibition,[13],-1.4% (inactive)
same,red/green cell ratio (normalised),[14],0.75 (inactive)
same,normalised cell number,[14]; [21],1.2
same,normalised cell number,[14]; [22],0.9
same,activity remaining,[15],115% (inactive)
same,z-score,[16]; [23],-0.116 (inactive) and 0.451 (inactive)
same,z-score,[16]; [24],-0.284 and -0.412
same,remaining NAD,[17],10 nM (inactive)
same,luciferase signal,[18],144 AU (inactive)
same,z-score,[19],-0.065 (inactive) and 0.565 (inactive)
CC(C)N(CCC(C(N)=O)(c1ccccc1)c1ccccn1)C(C)C (stereo not given),inhibition,[1],-16.9%
same,score,[2],1.39
same,period change,[3],0.265 hour (inactive) and -0.11 hour (inactive)
same,fluorescence ratio (interference),[4],1 (inactive)
same,nuclear beta-catenin stimulation,[5]; at 10 µM,0.5% (inactive)
same,nuclear beta-catenin stimulation,"[5]; stimulation, at 2 µM",1.2%
same,insulin secretion stimulation,[6],0.8% (inactive)
same,viability decrease,[7],-17.4% (inactive)
same,tube area decrease,[8],15.3% (inactive)
same,GLP1 secretion stimulation,[9],-2.8% (inactive)
same,inhibition of viability,[10],-3.87% (inactive)
same,viability decrease (inhibition),[11],18.8% (inactive)
same,viability decrease (inhibition),[12],-13.7% (inactive)
same,inhibition,[13],5.28% (inactive)
same,red/green cell ratio (normalised),[14],1.1 (inactive)
same,normalised cell number,[14]; [21],1.22
same,normalised cell number,[14]; [22],1.34
same,activity remaining,[15],102% (inactive)
same,z-score,[16]; [23],-0.238 (inactive) and 0.483 (inactive)
same,z-score,[16]; [24],-0.211 and 0.374
same,remaining NAD,[17],10 nM (inactive)
same,luciferase signal,[18],32 AU (inactive)
same,z-score,[19],0.14 (inactive) and 0.36 (inactive) and 1.19 (inactive)
c1ccc2nc(N3CCNCC3)ccc2c1,inhibition,[1],-24.6%
same,score,[2],1.22
same,period change,[3],-0.04 h (inactive)
same,nuclear beta-catenin stimulation,[5]; at 10 µM,0.1% (inactive)
same,nuclear beta-catenin stimulation,"[5]; stimulation, at 2 µM",-1.9%
same,insulin secretion stimulation,[6],4% (inactive)
same,viability decrease,[7],41.7% (inactive)
same,tube area decrease,[8],-4.1% (inactive)
same,GLP1 secretion stimulation,[9],3.6% (inactive)
same,inhibition of viability,[10],56.9% (active)
same,viability decrease (inhibition),[11],54.9% (active)
same,viability decrease (inhibition),[12],25% (inactive)
same,inhibition,[13],9.28% (inactive)
same,red/green cell ratio (normalised),[14],1.18 (inactive)
same,normalised cell number,[14]; [21],1.13
same,normalised cell number,[14]; [22],1.34
same,activity remaining,[15],124% (inactive)
same,fold change,[20]; stronger effect = lower value,0.855 (inactive) and 0.953 (inactive) and 0.849 (inactive)
same,fold change,[20]; measured here: relative caspase fold change +Dox/-Dox,1.3 and 0.736 and 5.89
same,cell count,"[20]; measured here: total cells with miR-34 induction, stronger effect = lower value",9120 and 9090 and 11300
same,cell count,[20]; measured here: total cells without miR-34 induction,10700 and 9530 and 13400
same,z-score,[16]; [23],0.387 (inactive)
same,z-score,[16]; [24],0.0895
same,remaining NAD,[17],10 nM (inactive)
same,luciferase signal,[18],28 AU (inactive)
same,z-score,[19],-0.47 (inactive)
